32 molecules from the supplement of paper PMC12632987 can be followed below.

B1: uchl1_199_7510 (protein)
chain: SSRTESIARNMAGRLLRYIMDPETARERARRLARRLITRRPGLSVEELTETFQLLVEYVAAERDPAVTRAVTDALVEAVREELGDEAAAAAVRARAEELL
B2: uchl1_155_7498 (protein)
chain: GTTVTVTATGTAADGTVVTSTTTFTGLTSSVADMQALQAAILAQLLAVAAQVDGDIDLAVTVSNATANQAVGIGTAVRRAASQAGKQTGLTINVTLTGAP
B3: uchl1_199_7508 (protein)
chain: SSKTEDIARNMAGRLLRYIRSPEVLAARARRLTERLIREQTHLSVEEITETFLLLVDYVHANRSPEQTRAVTDAIVEAVERELGDEEAAKRIREHTESLL
B4: uchl1_143_7493 (protein)
chain: GAPAEEVVVLELTIEETDTPEEIRAKITAAIEEAVATGKPSVVVITVPPDPNVRVTVGNAAKRAVREAAKAHGDQIKDLRVVARDAETGKEQLLAEVVNP
B5: uchl1_199_7517 (protein)
chain: MSREDDIARYMAGPFLLSNGSPEVVRARARERTRRLIRTRKDLSPEELTEIMVRFVEILAAHRDPETVRAATEGIVEAILEELGDEEAARRVRARAEELL
B6: uchl1_143_7491 (protein)
chain: GLDNLEVETVEIEVSEEDTPEELAARLREVIEEALAKGKALRIILTVPPDPNVRLMVNTVARRVLREFAQEHRDELKYVEIYARDEETGKEQLLAEFVNP
B7: uchl1_143_7492 (protein)
chain: GAAAVPVLRVEITVTRDTTPEELRARLEAAVREAAARKAALEVTITVPPDPNLKLMVNTVARRVARRAAREYADTLPRLTINARDAETGKTQVVAEAVNP
B8: uchl1_199_7516 (protein)
chain: MTRAESIARMLGGRLLRGIRDPEKLAARAAELTRRMLERLANLPDETILETVRLLLEAIARERSLEDARAAGEAIVEVLAEERGIGEAARAVVDEVLAAA
B9: uchl1_199_7515 (protein)
chain: MTRAESIAAQLGGRLLSGIYSPEVLAARAAALWADVLRRLSDLPDEELLEAFRILLEALAAAVDEASARAAAEAIVAVLAEERGIGERARAIADEVLAAR
B10: uchl1_179_7503 (protein)
chain: AMKKVRIRATITFPKSTTMEQALAVAKEIAAALKELGVTGVSRIVVSRYNPENDPAHPDHMVITIGLVVPEEKAEAVIEAIKEIAAKAGAEVEIETEEVA
B11: uchl1_155_7502 (protein)
chain: MRTVRITIDVTLPDATETVEVTLERTVSDKPEDREALAEEVAATVDAILAQGKNVRLTVTVTVPDKMVVAASLYQAIRRRVRAVARRHGAEVVITAEVVP
B12: uchl1_199_7505 (protein)
chain: SSRTEDIARNMAGRLLRYIRSPEVLAERARRLTRELIERQTHLSVEEITETLKLLVTYIHAERSPEETRAATDAIVEAVRELLGDEAAAAAIRAHTEALL
B13: uchl1_199_7514 (protein)
chain: MSRAESIARQVGGRLLSGVGSPEVLAARAARLLREVLARLPDLPDEELLAMVRILLEAIAKNRSPETFDAVAAALIAVLQEERGIGAAAAAIAAEVRAKA
B14: uchl1_199_7512 (protein)
chain: MSRAESIARQVGGRLLSGIGSPEVLAAKAAALLRRVLARLPDLPDETLLEMVRILLEAIARERSPEAFAAVAAALIAVLDAERGIGAEVAAIAEEVRAAA
B15: uchl1_143_7487 (protein)
chain: AVEVIELSPEEVAAWLALPDEEALAALEAVLEAAVDRGVDTLVRIPAPEDANDRLRLNTLVRRAARRVAAAHADRIDSVTISQEKDPNGPPRLVVSIRVK
B16: uchl1_179_7504 (protein)
chain: ARRLVRIRATIVFPRSTTREEALAVARRIHAALKELGVTGLINLRVSRYNPENNPEHPDRMVIRLGLVVPEELADAVEAAIRALAAEAGAEIEIEREAIA
B17: uchl1_199_7509 (protein)
chain: SSKTRSIAINMAGRLLRYIMDPETARERALRLARELITRRPGLSVEEITETFELLVRLVAAERDPETVRAVTDAIVEAILELLGDEEAAARVRATAEALV
B18: uchl1_155_7499 (protein)
chain: GTTVTVTATGTAADGTTHTLTKTFEGITSSVEDMLALRDEILAMLLELAAKVDGDIDLKVDVSNATANQAVGIGTAVRRAASEAGKETGLTINVDITGLP
B19: uchl1_199_7518 (protein)
chain: MSREEDIARYMAGPFLFSNGSPEVVRARAYRLTVRLIRTRKDLSREELTAILVRFVEILAANRDPETVRAATEGIVEAVLEELGDEESAARIRAAAEALL
B20: uchl1_143_7489 (protein)
chain: EVRVLDVSEAEVAEILALSPEEAVAAIYARLSAAIALGVDTEVRFPAPERANDRLRLGTAVRRAARRAARDHADEIADVVIYNERDPDERPRLVVRITRK
B21: uchl1_155_7496 (protein)
chain: MLRVRVTITGTNADGTTLTRELELEIENPTLEKIQEAAREIAEAVREFALAVDGPVEVRVEVSADRRLHAASFSQALRRALREVAKETGKEITLDVRGVP
B22: uchl1_143_7494 (protein)
chain: GPVVEPVVVIELRIERTDTPEEIRAKIRAAVEEAVATGKPTVIEITVPADANMRLTVSTSARRVAREAAKEHPDKIKDLRIYARDEETGKRQLIAEVIKE
B23: uchl1_143_7490 (protein)
chain: SSSDLPVEEVTITVTLDDTPEQIRARLRAAIEAAVAAGRALRINITVPADPNMRLMVNTVARRVAREVARAHADRVRHVEIYATDAATGKTDLLAEVVNP
B24: uchl1_143_7488 (protein)
chain: EVKVIELSPEEVAEILSLSDEEALARLKEIIEAAVELGVDTEIRIPAPEDANDRLRLHTLVKRAAREVAKKYADKIDSVEIYQELDPNARPRIVVRITVK
B25: uchl1_155_7497 (protein)
chain: MTTVTVVVTGTSPDGTTVTKTKTFEGLTSSVADLEALREAMKAMIVETAKEVKGDVDVTVNVTNATANQAVGIGTAARRAANEAGKETGLTVSLTLVGVP
B26: uchl1_155_7501 (protein)
chain: MATVTVTATGTAPDGTTHTLTKTFEGITSSVEDLLALREAVLALLVELAKKVKGDVDVVVEVSNADANTRVGIGTAVRRAASEAGKQTGLTVSVTIREVA
B27: uchl1_199_7513 (protein)
chain: MTRAESIARQVGGRLLSGIGSPEVLAARAARLLRLVLERLPDLPDEELLEAVRLLLRAIAAERSPEAFDAVAAALTAVLQEERGIGERMAAIAAEVRAEA
B28: uchl1_199_7511 (protein)
chain: MTKEEDIARNMAGRLLRYELDPEKVRERARRLATLLVERLSHLSVEEITETFLILVELVAKENNPEVLRAVTEAIVEVVRERLGDEEAARRIRERAEELA
B29: uchl1_155_7495 (protein)
chain: MLEVEVEVVARRPDGTVARERFRFRTEEITPENRRALAERVAERVREFVERHGGDVDVTVRIRSPSQIARASLYRAIRIRLREVAKELGVEVTVRAEPVP
B30: uchl1_199_7506 (protein)
chain: SSKTEDIARNMAGRLLRYIRTPEVLAARARRLTRLLIERQTDLSVEEITETLLKLVELVHKERTPEETRAVTDAIVEAVLELLGDEEAARRIREHAEELL
B31: uchl1_199_7507 (protein)
chain: SSLTEDIARNMAGRLLRYIRTPEVLAARAAELTARLIREQTHLSVEELTEIFLLLVDYVHAERTPEETRAATDAIVAEVERLLGDAAAAARIRAHAAALL
B32: uchl1_155_7500 (protein)
chain: GTTVTVTVTGTASDGTTHTLTKTFEGLTSSVADMEALREAILAMLLELAAKVDGDIKLTVNVRNATANQAVGIGTAVRRAASEAGKKTGKTIDVDITGLP

Chain of UCHL1, P09936 (P09936 whole entry, looked up, the tested form may be a part): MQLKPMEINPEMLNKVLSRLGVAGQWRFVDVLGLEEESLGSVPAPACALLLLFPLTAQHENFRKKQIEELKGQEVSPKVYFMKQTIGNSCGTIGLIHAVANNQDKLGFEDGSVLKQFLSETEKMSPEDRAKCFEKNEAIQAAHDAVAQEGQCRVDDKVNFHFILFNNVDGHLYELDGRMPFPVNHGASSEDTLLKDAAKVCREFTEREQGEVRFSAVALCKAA

The assay concerns the target UCHL1, P09936. In words: median log2 fold change of GCK-ALFA target abundance (FLAG IP / Myc IP barcode read proportion) (log2 ratio); each designed protein is fused to an ALFA-tag nanobody in HEK293 cells to bring the named protein to FLAG-tagged glucokinase (GCK); Myc marks an untargeted standard; higher = target protein stabilised (more abundant). The settings on record: target protein: 3xFLAG-MCP-GCK-ALFA reporter; HEK293 landing pad (RPLP). The method, boiled down:
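Sequencing of reverse-transcribed, amplified circular RNA barcodes from anti-FLAG and anti-Myc immunoprecipitates provided the readout for an ALFA-nanobody-fused binder library recombined into HEK293 landing-pad cells. Those cells were induced with 2 μg mL^−1 doxycycline, transfected with a plasmid expressing a FLAG-tagged target and a Myc-tagged standard, and lysed after 48 h. Target abundance is the per-binder median log2 ratio of FLAG to Myc barcode read proportions. Only barcodes at a proportion of ≥10^−7 in both replicates and binders with ≥3 barcodes per replicate were kept, with a 10^−6 pseudocount added before the two replicates were pooled.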
Turning to B1, the “median log2 fold change” value was -0.193.
Then B2, with 0.16; and B3, with 0.0747.
As for B4, the “median log2 fold change” value is 0.229.
On to B5, for which the “median log2 fold change” value stood at 0.00596.
Then B6, with 0.302; and B7, with 0.184.
Then B8, with -0.835; and B9, with 0.16; and B10, with -0.0524.
Then B11, with -0.0533; and B12, with 0.192; and B13, with -0.0877.
B14: the “median log2 fold change” value is -0.679.
The result for B15 reads 0.226.
The result for B16 reads 0.192.
Then B17, with -0.0199; and B18, with 0.302; and B19, with -0.219.
Regarding B20, the “median log2 fold change” value came out at 0.144.
The result for B21 reads 0.0376.
Then B22, with 0.397.
The result for B23 reads 0.232.
In the case of B24, the “median log2 fold change” value turned out to be 0.21.
The result for B25 reads 0.314; that for B26, 0.237; that for B27, -0.209.
Then B28, with -0.27.
The result for B29 reads -0.0429; that for B30, 0.171; that for B31, 0.269.
Turning to B32, the “median log2 fold change” value is 0.302.
